A short description of assay [1]: growth inhibition of DIPG cells – cell-based, MIPE4.0 library, CellTiter-Glo luminescence, qHTS (AID 1347066; cut-off not given, nearly all actives have AC50 up to about 30 µM;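 further: cells exposed to compound for 48 hours before readout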). The settings on record: SU-DIPG-VI viability, CellTiter-Glo ATP luminescence. (ATP-based viability assays read luminescence as a measure of living cells.)
The nature of assay [2]: JHH-DIPG-1 glioma cell viability, MIPE5.0 library, CellTiter-Glo luminescence, qHTS (AID 1347067; cut-off not given, nearly all actives have AC50 up to about 26 µM;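 further: cells exposed to compound for 48 hours before readout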). The settings on record: JHH-DIPG-1 glioma viability, CellTiter-Glo ATP luminescence.
The nature of assay [3]: compounds altering HSF1 focus formation in cells – imaging, Selleck Cancer Library (AID 1347162; in the data active means plate-normalised HSF1 focus index below about 0.46). The settings on record: human cells, HSF1 nuclear foci imaging, at 10 µM; SSMD: measured here: HSF1 foci SSMD mean; cell count: measured here: cell number; plate-normalised HSF1 focus index: stronger effect = lower value.
Assay [4] is described as follows: blockers of cellular phospholipid synthesis – cell-based, LOPAC library, screen 4, primary screen (AID 1347384; call rule not given here). The settings on record: animal cells, phospholipid biosynthesis inhibition screen; at 10 µM.
Assay [5] is described as follows: MELAS cybrid and Rieske KO viability enhancers – cell-based, MELAS cybrids, Rieske KO mouse fibroblasts, CellTiter-Glo, primary screen (AID 1508586;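 active means mean z-score across replicates of 1.96 or higher in either the MELAS or the Rieske mutant cell line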;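 further: z relative to plate mean and SD of compound and empty wells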). The settings on record: low glucose.
Assay [6] in a line: drug combination growth inhibition, ovarian cancer – cell-based, oncology-focused library, rucaparib conditional, profiling panel (AID 1508598). The settings on record: patient-derived ovarian cancer cells, CellTiter-Glo viability, 144 h, stronger effect = lower value.
A short description of assay [7]: viability loss with induced miR-34 in A549 – imaging, A549 dox-inducible miR-34, nuclei and caspase counts, primary screen (AID 1347080;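 active means compounds whose cell count with miR-34 switched on is under 0.7 times the count with it off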). The settings on record: A549 miR-34 inducible, Hoechst nuclei count, 48 h.
The nature of assay [8]: growth inhibition of DIPG cells – cell-based, MIPE5.0 library, qHTS (AID 1347068; cut-off not given, nearly all actives have IC50 up to about 30 µM). The settings on record: SU-DIPG-XXV viability.
Where [9] appears, read: MELAS cybrid survival, CellTiter-Glo 48 h, stronger effect = higher value.
[10] abbreviates: Rieske KO mouse fibroblast survival, CellTiter-Glo 72 h.
Setting [11] is: stronger effect = lower value, cell number ratio, induced over uninduced.
[12] abbreviates: measured here: relative caspase fold change +Dox/-Dox.
Where [13] appears, read: measured here: total cells with miR-34 induction, stronger effect = lower value.
Setting [14] is: measured here: total cells without miR-34 induction.

Values joined by “and” are separate entries in the source; they are usually repeats but may differ in a detail not shown here. Identical values can stand only once. Results filed as inconclusive are left out. Active and inactive are the calls of the source.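 How the source made its calls, unless noted: active means normalized viability below 100% at a tested concentration; inactive means the rest.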

Regarding `CC[C@@]1(O)C(=O)OCc2c1cc1n(c2=O)Cc2cc3c(CN(C)C)c(O)ccc3nc2-1`, the molecule was called inactive in assay [1] and in assay [4]. For the same molecule, the AC50 in assay [2] is 4.17 µM (active). For the same molecule, the SSMD in assay [3] is -8.15. Besides, in assay [3], the cell count turned out to be 6870. The plate-normalised HSF1 focus index in assay [3] was 0.582 (inactive). Also, the z-score in assay [5] (setting [9]) is -0.568 (inactive) and -2.28 (inactive) and -2.25 (inactive); in assay [5] (setting [10]), 0.849 and -0.703 and -1.06. Besides, the viability in assay [6] (at 0.000305 µM, OCI-C5x cells, with rucaparib 10 µM, 100% = cells with rucaparib alone) is 104% (inactive); in assay [6] (at 0.000305 µM, OCI-C5x cells, without rucaparib) it was 104% (inactive); in assay [6] (at 0.000305 µM, OCI-P5x cells, with rucaparib 20 µM, 100% = cells with rucaparib alone), 94.2% (active); in assay [6] (at 0.000305 µM, OCI-P5x cells, without rucaparib), 107% (inactive); in assay [6] (at 0.00122 µM, OCI-C5x cells, with rucaparib 10 µM, 100% = cells with rucaparib alone) it was 89.3% (active); in assay [6] (at 0.00122 µM, OCI-C5x cells, without rucaparib) it was 92.9% (active). Also, the viability was 83.1% (active) in assay [6] (at 0.00122 µM, OCI-P5x cells, with rucaparib 20 µM, 100% = cells with rucaparib alone); 79.7% (active) in assay [6] (at 0.00122 µM, OCI-P5x cells, without rucaparib); 83.9% (active) in assay [6] (at 0.00488 µM, OCI-C5x cells, with rucaparib 10 µM, 100% = cells with rucaparib alone); 62.6% (active) in assay [6] (at 0.00488 µM, OCI-C5x cells, without rucaparib); 64.6% (active) in assay [6] (at 0.00488 µM, OCI-P5x cells, with rucaparib 20 µM, 100% = cells with rucaparib alone); 49.2% (active) in assay [6] (at 0.00488 µM, OCI-P5x cells, without rucaparib). The viability in assay [6] (at 0.0195 µM, OCI-C5x cells, with rucaparib 10 µM, 100% = cells with rucaparib alone) was 61.6% (active); in assay [6] (at 0.0195 µM, OCI-C5x cells, without rucaparib), 46.1% (active); in assay [6] (at 0.0195 µM, OCI-P5x cells, with rucaparib 20 µM, 100% = cells with rucaparib alone), 51.1% (active); in assay [6] (at 0.0195 µM, OCI-P5x cells, without rucaparib) it was 31.5% (active); in assay [6] (at 0.0781 µM, OCI-C5x cells, with rucaparib 10 µM, 100% = cells with rucaparib alone), 43.7% (active); in assay [6] (at 0.0781 µM, OCI-C5x cells, without rucaparib) it was 22.5% (active). For the same molecule, the viability in assay [6] (at 0.0781 µM, OCI-P5x cells, with rucaparib 20 µM, 100% = cells with rucaparib alone) is 31.5% (active); in assay [6] (at 0.0781 µM, OCI-P5x cells, without rucaparib), 11.7% (active); in assay [6] (at 0.313 µM, OCI-C5x cells, with rucaparib 10 µM, 100% = cells with rucaparib alone), 31% (active); in assay [6] (at 0.313 µM, OCI-C5x cells, without rucaparib), 10.3% (active); in assay [6] (at 0.313 µM, OCI-P5x cells, with rucaparib 20 µM, 100% = cells with rucaparib alone), 10.6% (active); in assay [6] (at 0.313 µM, OCI-P5x cells, without rucaparib), 4.1% (active). For the same molecule, the viability in assay [6] (at 1.25 µM, OCI-C5x cells, with rucaparib 10 µM, 100% = cells with rucaparib alone) is 11.2% (active); in assay [6] (at 1.25 µM, OCI-C5x cells, without rucaparib), 7.82% (active); in assay [6] (at 1.25 µM, OCI-P5x cells, with rucaparib 20 µM, 100% = cells with rucaparib alone), 3.74% (active); in assay [6] (at 1.25 µM, OCI-P5x cells, without rucaparib), 1.56% (active); in assay [6] (at 5 µM, OCI-C5x cells, with rucaparib 10 µM, 100% = cells with rucaparib alone) it was 4.91% (active); in assay [6] (at 5 µM, OCI-C5x cells, without rucaparib) it was 4% (active). Besides, the viability in assay [6] (at 5 µM, OCI-P5x cells, with rucaparib 20 µM, 100% = cells with rucaparib alone) is 5.99% (active); in assay [6] (at 5 µM, OCI-P5x cells, without rucaparib), 4.13% (active).

In the case of `COCCCC/C(=N\OCCN)c1ccc(C(F)(F)F)cc1`, the molecule was classed as inactive in assay [1] and in assay [4]. Also, the fold change was 0.98 (inactive) and 0.926 (inactive) and 0.976 (inactive) in assay [7] (setting [11]); 1.02 and 0.609 and 0.939 in assay [7] (setting [12]). The cell count in assay [7] (setting [13]) is 9020 and 8820 and 7770; in assay [7] (setting [14]), 9200 and 9520 and 7960. In addition, the z-score in assay [5] (setting [9]) is 0.622 (inactive); in assay [5] (setting [10]), -0.626.

For the molecule `CCCOc1ccc(C(=O)OCCN(CC)CC)cc1N`, the molecule was called inactive in assay [1], in assay [2] and in assay [8]. The z-score in assay [5] (setting [9]) was 0.278 (inactive) and -0.171 (inactive) and -0.393 (inactive); in assay [5] (setting [10]), -0.35 and 0.529 and -1.27.

`CN1CCC(=C2c3ccccc3C=Cc3ccccc32)CC1`: the call in assay [1], in assay [2], in assay [8] and in assay [4] was inactive. Also, the z-score in assay [5] (setting [9]) is -0.307 (inactive) and -0.043 (inactive) and -1.41 (inactive); in assay [5] (setting [10]), -0.028 and 0.523 and -1.01.

For the molecule `COc1ccccc1N1CCN(CC(O)COc2cccc3ccccc23)CC1` (stereo unspecified), the outcome in assay [1], in assay [2], in assay [8] and in assay [4] was inactive.

For `CC(C)(Sc1cc(C(C)(C)C)c(O)c(C(C)(C)C)c1)Sc1cc(C(C)(C)C)c(O)c(C(C)(C)C)c1`, the outcome in assay [1] and in assay [8] was inactive. Also, the fold change in assay [7] (setting [11]) is 0.81 (inactive) and 0.886 (inactive) and 0.877 (inactive); in assay [7] (setting [12]) it was 1.96 and 0.704 and 3.16. The cell count in assay [7] (setting [13]) was 8410 and 8070 and 11000; in assay [7] (setting [14]), 10400 and 9110 and 12500. The z-score in assay [5] (setting [9]) was -0.245 (inactive) and 0.14 (inactive); in assay [5] (setting [10]), -0.773 and -0.118.

For orientation: AC50 means the midpoint of the concentration-response curve, whichever way the signal moves. For orientation: viability means a read-out of living cells in per cent, often relative to untreated cells.

The values above are taken from PubChem BioAssay.
